# Assay outcomes as filed in PubChem.
# Sampled rows, rich in hits. Any-hit rate of the full collection: about 3.8%.
# VDR inhibitor – Inhibitors of the vitamin D receptor (VDR): qHTS | Vitamin D3 receptor (Homo sapiens), P11473 | VDR-SRC2-3 peptide fluorescence polarization, 2 h | Potency, µM, for inactives: max response, negative = inhibition, most hits filed as inhibitors | 400,000 compounds, 0.93% hits | AID 504847, 2011; also: potency is read from the fitted curve at half-maximal effect; % is scaled to controls: 0 for no effect and ±100 for the full control effect
# Target sequence (P11473 whole entry, looked up): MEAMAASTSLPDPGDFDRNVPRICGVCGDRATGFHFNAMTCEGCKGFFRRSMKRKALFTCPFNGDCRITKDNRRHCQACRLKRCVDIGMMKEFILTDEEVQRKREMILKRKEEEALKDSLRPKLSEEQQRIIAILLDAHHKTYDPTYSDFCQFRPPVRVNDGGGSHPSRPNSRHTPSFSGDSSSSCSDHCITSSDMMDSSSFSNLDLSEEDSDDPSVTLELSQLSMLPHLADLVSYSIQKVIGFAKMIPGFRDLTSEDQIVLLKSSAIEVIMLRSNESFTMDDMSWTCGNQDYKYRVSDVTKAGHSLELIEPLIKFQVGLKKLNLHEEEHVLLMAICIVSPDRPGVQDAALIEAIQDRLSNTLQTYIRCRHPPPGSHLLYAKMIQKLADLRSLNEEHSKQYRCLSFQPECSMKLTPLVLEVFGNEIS
#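 Fluorescence polarization assay of small-molecule disruption of VDR binding to coregulator peptide SRC2-3. Compounds and controls pin-transferred, then read after 2 h incubation at ambient room temperature.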
# hERG WT inh – qHTS for Inhibitors of KCHN2 3.1: Wildtype qHTS | Voltage-gated inwardly rectifying potassium channel KCNH2 (Homo sapiens), Q12809 | AID 720551, 2013 | 340,000 compounds, 0.37% hits | activity change, % at 1.84 µM | U2OS, BacMam KCNH2, thallium flux FluxOr; stronger effect = lower value;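 active = maximum activity change below -70%; inconclusive = maximum activity change between -70% and -50%; inactive = maximum activity change above -50%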; also: % is scaled to controls: 0 for no effect and ±100 for the full control effect
#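 U2OS cells transduced with wild-type KCNH2 virus are loaded with FluxOr dye for 45 min, and thallium flux is measured in kinetic reads before and after stimulation buffer. Rate constants are normalized to DMSO controls.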
# KCNH2 3.1 inh – qHTS for Inhibitors of KCHN2 3.1: Mutant qHTS | Potassium voltage-gated channel subfamily H member 2, brain isoform KCNH2 3.1 (human) | U2OS KCNH2 3.1, thallium flux FluxOr; stronger effect = lower value | activity change, % (tested at about 1.8 µM) | 340,000 compounds, 0.95% hits;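 active = maximum activity change below -70%; inconclusive = maximum activity change from -70% to -50%; inactive = maximum activity change above -50%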;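 also: thallium influx rate constant from kinetic fluorescence after stimulation buffer; % is scaled to controls: 0 for no effect and ±100 for the full control effect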
#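 Thallium flux read-out: FluxOr dye with Red40 quencher in HBSS/HEPES, 45 min at RT. Rate constants from kinetic reads were normalized to positive and negative DMSO controls. Cells: U2OS virally expressing the 3.1 isoform.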
# PLK1 PBD block – qHTS for Inhibitors of PLK1-PDB (polo-like kinase 1 - polo-box domain): Primary Screen; Serine/threonine-protein kinase PLK1 (Homo sapiens), P53350; Plk1 PBD binding of FITC phosphopeptide, fluorescence polarization; Potency, µM, inactives show max response, negative = inhibition, usual class: inhibitors; 360,000 compounds, 2.8% hits; AID 720504, 2013; also: potency is read from the fitted curve at half-maximal effect; series mostly up to about 57 µM; % is scaled to controls: 0 for no effect and ±100 for the full control effect; nearly all actives have a fitted effect of over 65% in size
# MBNL1-CUG inh – qHTS Assay for Inhibitors of MBNL1-poly(CUG) RNA binding | Muscleblind-like protein 1 (Homo sapiens), Q9NR56 | TR-FRET MBNL1-His/biotin-(CUG)12 binding, 665/545 ratio | Potency, µM (titrated, usually from 57.5 µM), without a hit: at the top dose activity change, negative = inhibition, actives largely listed as inhibitors | 280,000 compounds, 0.036% hits | AID 2675, 2010; active = well fitted inhibition curve with a large enough effect in the signal ratio, with a control signal flat, not every such curve was filed as active; inconclusive = small, poorly fitted or top-dose-only effect, or effect the other way, or a change in a side signal; inactive = no such curve, though single readings can be large or run the other way; the % refers to the signal ratio; also: potency is read from the fitted curve at half-maximal effect; % is scaled to controls: 0 for no effect and ±100 for the full control effect
#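 MBNL1-His + Biotin-(CUG)12, cpd titration 92 nM–58 uM; Tb anti-His Ab 0.055 ng/ul, SA-XL665 5 nM (final); 60 min RT; ratiometric 665/545 nm, Ex 340 nm; normalized to buffer and full-complex controls.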
# CBFb RUNX1 block – qHTS Assay for Compounds Blocking the Interaction Between CBF-beta and RUNX1 for the Treatment of Acute Myeloid Leukemia | Runt-related transcription factor 1 (Homo sapiens) + Core-binding factor subunit beta … | AlphaScreen CBFb-His/RUNX1-biotin binding, biochemical | Potency, µM (top dose mostly 59.8 µM), without a hit: top-dose activity, negative = inhibition, actives largely listed as inhibitors | 230,000 tested, under 10 active | AID 1477, 2009; also: % of control where 0% means no effect
#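 Read-out: AlphaScreen. Format: His-CBF-beta with biotinylated RUNX1 (30 nM each) preincubated 20 min, compound 15 min, Ni-chelate plus streptavidin beads 90 min; room temperature throughout.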
# Active calls of the source: *; u = inconclusive; x = no result given; [ ] = dose if it differs, or a comment. Unless noted, calls follow the shape of the dose curve; as a rule, active = well fitted curve in the direction sought with a large enough effect; inconclusive = small, poorly fitted or top-dose-only effect, or another doubt; inactive = no such curve, though single readings can be large; an effect the other way counts as inactive or inconclusive.
SMILES,VDR inhibitor,hERG WT inh,KCNH2 3.1 inh,PLK1 PBD block,MBNL1-CUG inh,CBFb RUNX1 block
CN1CCC(=NNC(=O)C(=O)Nc2cccc(Br)c2)CC1,71µM*,14,-13,12µM*,2%,-2%
COc1cccc(-n2ccnc2SCC(=O)Nc2ccc(Cl)c(Cl)c2)c1,-1%,x,x,x,x,x
Cc1nn(C(C)C(=O)NC2CCCCC2)c(=O)c2c1sc1ccccc12 (centres undefined),18%,x,x,x,x,x
Cc1c(NC(=O)Cc2ccc(Cl)cc2)cccc1-c1nc2cccnc2s1,17%,x,x,x,x,x
O=S(=O)(NCCSc1nc2ccccc2o1)c1ccccc1,-18%,-1,-1,8.4µM*,-14%,1%
COCCNC(=O)/C(C#N)=C/c1ccccc1Br,-28%,-4,0,24µM*,-5%,0%
Cc1ccc(C)c(NC(=O)CSc2nc3[nH]ncc3c(=O)[nH]2)c1,-10%,2,-16,-6%,u,0%
Cn1c(=O)c(NCCc2ccccc2)c2c3c(cccc31)C(=O)c1ccccc1-2,u,-70*,-83*,3.8µM*,u,u
Cc1cccc([C@@H]2[C@@H]3C(=O)N(Cc4ccccc4)C(=O)[C@@H]3[C@]3(C)C(=O)N(c4cccc(Cl)c4)C(=O)N23)c1,-1%,-2,-74*,-12%,-2%,x
O=C(/N=C1\NC(=O)C(F)(C(F)(F)F)S1)NC1CCCCC1 (centres undefined),50µM*,6,0,13µM*,6%,2%
CC1C=C[C@@H]2[C@H](C1)C(=O)N(Cc1ccccc1)[C@H]2c1ccccc1Br (some centres undefined),45µM*,x,x,x,x,-2%
O=C(NC(=S)Nn1cnnc1)c1ccccc1,-15%,6,7,u,x,x
C[N+](C)(C)C/C=C1/COCO1,-10%,18,4,3.4µM*,8%,3%
COc1cccc2c1OC1(C)CC2NC(=O)N1c1cccc(C(=O)Nc2ccc3c(c2)OCCO3)c1 (centres undefined),5%,4,4,30µM*,-4%,0%
COc1cc(C(=S)N2CCN(c3ccccc3Cl)CC2)cc(O)c1O,u,-174*,-75*,17µM*,-5%,10%
Nc1[nH]c(=S)[nH]c(=O)c1-c1ccccc1,-2%,-183*,7,u,1%,13%
C[C@@H]1COC(=O)O1,17%,x,x,x,x,14%
O=C(O)Cn1c(SCCOc2ccc(Cl)cc2)nc2ccccc21,-12%,3,2,-13%,-6%,x
CCOC(=O)C1CCN(C(=O)Cn2ncc3c4ccccc4n(Cc4ccc(F)cc4)c3c2=O)CC1,1%,x,x,x,x,x
CN(C)c1ccc(/C=N/NC(=O)c2nonc2N)cc1[N+](=O)[O-],-17%,9,7,27µM*,u,6%
O=C(c1ccc2c(c1)OCO2)N1CCN(c2ccccn2)CC1,u,0,16,21µM*,-5%,-1%
O=C(NNC(=S)NCc1ccco1)c1ccccc1Br,-13%,-4,-41,-1%,4%,x
O=C1/C(=C/c2ccncc2)CCc2ccccc21,u,8,-6,-4%,-12%,4%
COc1ccc(-c2cn3c(n2)sc2cc(C(=O)NC4CCCc5ccccc54)ccc23)cc1 (centres undefined),8%,x,x,x,x,x
COc1ccc(S(=O)(=O)N2CCC(C(=O)NCCC(=O)Nc3cccc(Cl)c3)CC2)cc1,28µM*,6,-23,6.7µM*,-4%,x
SMILES,VDR inhibitor,hERG WT inh,KCNH2 3.1 inh,PLK1 PBD block,MBNL1-CUG inh,CBFb RUNX1 block
O=C(Nc1nc(-c2ccccc2)cs1)Nc1ccc(F)cc1F,-6%,2,17,u,-10%,5%
c1ccc2c(NC3CCCC3)nnc(NC3CCCC3)c2c1,-4%,7,-82*,-3%,1%,1%
CCOc1ccc(NC(=O)c2ccc3c(c2)nnn3C2CCCC2)cc1,-13%,x,x,x,x,x
COc1ccccc1CNC(=O)C12CC3CC(CC(C3)C1)C2,-19%,2,4,27µM*,-4%,x
CC(C)c1ccc(-c2noc(SCC(=O)N3CCN(c4ccccc4F)CC3)n2)cc1,5%,x,x,x,x,x
CC(=O)c1ccc(N2C(=O)C3C(C2=O)C(C(=O)c2ccc(Cl)cc2)N2CCCC32)cc1 (centres undefined),-17%,-2,-5,11µM*,17%,1%
NC(=S)N/N=C/c1cn(-c2ccccc2)nc1-c1cccnc1,28µM*,1,1,3.4µM*,x,10%
COc1cc2ccccc2cc1C(=O)Nc1ccc2oc(-c3ccc(F)cc3)nc2c1,-5%,x,x,x,x,x
CCn1c(OC)nc2c1c(=O)n(C)c(=O)n2C,-13%,-9,9,2%,-13%,3%
CC1C(C#N)=C(SCC(N)=O)NC2=C1C(=O)CC(C)(C)C2 (centres undefined),u,0,-15,27µM*,16%,3%
COc1ccc(CCNc2ncnc3c2nnn3C)cc1,9%,x,x,x,x,x
CCN(CC)c1ccc(NC(=O)c2ccccn2)cc1S(=O)(=O)Nc1ccccc1OC,79µM*,-5,-10,6.7µM*,x,x
CC(=O)Nc1nonc1-c1nnc(SCC(=O)Nc2ccc(C)c(Cl)c2)n1-c1ccccc1,19%,x,x,x,x,x
CSC1=NC2(CC(c3ccccc3)Oc3cc(O)ccc32)CC(C)(C)N1 (centres undefined),2%,u,-94*,1%,-18%,2%
O=C(/C=C/c1ccncc1)c1ccc(NC(=O)c2ccccc2F)cc1,32µM*,-4,-30,-7%,-3%[11.5 µM],-24%
CCOc1cc(/C=C2/SC(=S)NC2=O)ccc1OC(=O)c1ccco1,-3%,-3,-9,21µM*,12%,-19%
O=c1cc(NCCO)c2ccccc2o1,-2%,6,-11,1%,-3%,-1%
COc1ccc(C2c3c(n(C)c4ccccc34)C(=O)N2CC(=O)Nc2ccc(C)cc2Cl)cc1 (centres undefined),-5%,x,x,x,x,x
